# The list is not random: actives were taken first. Their share in the collection is about 12%.
# PLK1 PBD inh: qHTS for Inhibitors of PLK1-PDB (polo-like kinase 1 - polo-box domain): Primary Screen; Serine/threonine-protein kinase PLK1 (Homo sapiens), P53350; Plk1 PBD binding of FITC phosphopeptide, fluorescence polarization; Potency, µM, for the others: max response, negative = inhibition, actives largely listed as inhibitors; hit rate 2.8% among 360,000; note: potency is the fitted concentration of half-maximal effect; series mostly up to about 57 µM; % is set by controls: 0 for no effect and ±100 for the full control effect; nearly all actives have a fitted effect of over 65% in size
# HP1b binding inh: HTS for Inhibitors of HP1-beta Chromodomain Interactions with Methylated Histone Tails | AID 540317, 2011 | hit rate 0.56% among 390,000 | Chromobox protein homolog 1 (Homo sapiens), P83916 | Potency, µM (highest dose often 114 µM), for the others: at the top dose activity change, negative = inhibition, most hits filed as inhibitors | AlphaScreen HP1-beta / biotin-H3K9me3 peptide binding; note: potency is the fitted concentration of half-maximal effect; nearly all actives have a fitted effect of over 70% in size
#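 HP1-beta protein (50 nM final) preincubated 30 min at room temperature with biotinylated H3(1-18)K9me3 peptide (50 nM) in PBS pH 7.4, 0.01% Tween-20, then compound added for 30 min. AlphaScreen streptavidin donor/nickel chelate acceptor beads (10 ug/mL final), 30 min dark, luminescence read.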
# JMJD2A Tudor: qHTS Assay for Inhibitors of JMJD2A-Tudor Domain | Lysine-specific demethylase 4A (Homo sapiens), O75164 | hit rate 4.4% among 390,000 | AID 504339, 2011 | Potency, µM (titrated, usually from 114 µM), for inactives: top-dose activity change, negative = inhibition, most hits filed as inhibitors | AlphaScreen JMJD2A-Tudor / H3K4me3 peptide binding; note: potency is the fitted concentration of half-maximal effect; % is set by controls: 0 for no effect and ±100 for the full control effect; nearly all actives have a fitted effect of over 50% in size
# Sfp inh: qHTS Assay for Inhibitors of Bacillus subtilis Sfp phosphopantetheinyl transferase (PPTase); 4'-phosphopantetheinyl transferase ffp (Bacillus subtilis), Q9F4F7; hit rate 3.5% among 310,000; Potency, µM, without a hit: largest response in the series, negative = inhibition, actives largely listed as inhibitors; Biochemical Sfp PPTase activity, qHTS;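 note: the enzyme is Sfp with the accession as filed and its product quenches rhodamine fluorescence; potency is the fitted concentration of half-maximal effect; 0% = enzyme reaction without inhibitor and -100% = no enzyme wells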
#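 Sfp 15 nM + cpd, 15 min RT; start w/ rhodamine-CoA 5 uM, BHQ-2-YbbR 12.5 uM (final); 50 mM Hepes pH 7.6, 10 mM MgCl2, 0.01% NP-40, 0.01% BSA; read 525/598 nm at 0 and 30 min.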
# G9a block: qHTS Assay for Inhibitors of Histone Lysine Methyltransferase G9a; Histone-lysine N-methyltransferase EHMT2 (Homo sapiens), Q96KQ7; G9a H3K9 monomethylation, AlphaScreen, 2 h; Potency, µM (doses to about 102 µM), without a hit: at the top dose activity, negative = inhibition, hits mostly inhibitors; hit rate 8.8% among 350,000; AID 504332, 2011; note: potency is the fitted concentration of half-maximal effect; % is set by controls: 0 for no effect and ±100 for the full control effect; nearly all actives have a fitted effect of over 75% in size
#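 Using a bead-based AlphaScreen, monomethylated H3K9 product from 2 h room-temperature reactions (G9a 20 nM, peptide 500 nM, SAM 20 uM) was detected with 0.5 ug/mL rabbit anti-H3K9me1 antibody.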
# BAZ2B inh: qHTS Assay for Inhibitors of BAZ2B; Bromodomain adjacent to zinc finger domain protein 2B (Homo sapiens), Q9UIF8; AlphaScreen BAZ2B-H3K14Ac peptide displacement; Potency, µM (series often up to 114 µM), inactives show at the top dose activity change, negative = inhibition, actives largely listed as inhibitors; hit rate 4.4% among 360,000; note: potency is the fitted concentration of half-maximal effect; % is set by controls: 0 for no effect and ±100 for the full control effect; nearly all actives have a fitted effect of over 60% in size
#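 BAZ2B 50 nM plus b-H3(5-23)K14Ac 50 nM, PBS pH 7.4/0.01% Tween-20, 30 min RT; compound added (max 110 uM), 30 min RT; streptavidin donor/Ni-chelate acceptor beads 10 ug/mL final, 20 min dark; AlphaScreen read.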
# Sfp inh conf: Confirmation qHTS Assay for Inhibitors of Bacillus subtilis Sfp phosphopantetheinyl transferase (PPTase) | shares compounds with Sfp inh | Potency, µM (doses to about 114 µM), for inactives: at the highest dose activity change, negative = inhibition, most hits filed as inhibitors | Sfp PPTase enzymatic assay, qHTS titration | hit rate 79% among 380;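 note: potency is the fitted concentration of half-maximal effect; plate controls were uninhibited Sfp reaction for no effect and no enzyme control for full effect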
# Sfp PPTase gel: Gel-Based Assay for Inhibitors of Bacillus subtilis Sfp phosphopantetheinyl transferase (PPTase); shares compounds with Sfp inh; purified Sfp, gel-based phosphopantetheinylation read-out; Potency, µM, hits mostly inhibitors; hit rate 20% among 210; AID 2707, 2010;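 active = potency below 100 µM; inconclusive = dose-dependent response but potency above 100 µM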;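 note: band intensities scaled against SCH202676 control wells before curve fitting; potency is an IC50 for inhibitors of Sfp transfer activity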
# Numbers without * were called inactive; i = inactive; ? = inconclusive; . = no result shown; ! = not active in a repeat; [ ] = another dose, or the depositor's remark. Unless noted, calls come from the whole dose curve; as a rule, active = well fitted curve in the direction sought with a large enough effect; inconclusive = small, poorly fitted or top-dose-only effect, or another doubt; inactive = no such curve, though single readings can be large; an effect the other way counts as inactive or inconclusive.
SMILES,PLK1 PBD inh,HP1b binding inh,JMJD2A Tudor,Sfp inh,G9a block,BAZ2B inh,Sfp inh conf,Sfp PPTase gel
CCc1c(C)sc(NC(=O)C2CCCCC2C(=O)O)c1C(N)=O (stereo unspecified),?,?,?,4.47µM*,?,-28.7%,10.5µM*,.
CC(=O)CCc1oc2ccc(NC(C)=O)cc2c1-c1ccc(C)o1,-3.8%,11.4%,?,12.6µM*,12.6µM*,?,14.8µM*,i
O=C(O)CSc1nnc(Cn2nnc3ccccc32)n1CCc1ccccc1,-15.2%,39.7%,-16.8%[57.1 µM],5.8%,-18.7%,-4.7%,.,.
CCc1ccc(C(O)c2ncc(-c3ccccc3F)[nH]2)cc1 (stereo unspecified),-1.9%,.,.,.,.,.,.,.
Fc1ccccc1C1CC(c2ccco2)=Nc2ccccc2S1 (stereo unspecified),-13.1%,-10.8%,?,3.55µM*,4.6%[12.7 µM],?,33.2µM*,i
O=c1[nH]c(=O)c2cc([N+](=O)[O-])cc([N+](=O)[O-])c2[nH]1,-8.8%,49.2%,-10.1%[57.1 µM],2.0%,?,6.0%,.,.
c1ccc(CCc2nn3c(Cn4nnc5ccccc54)nnc3s2)cc1,13.4µM*,?,?,12.6µM*,?,-6.8%,41.8µM*,.
CC(=O)Oc1ccc(C2=Cc3ccc(OC(C)=O)cc3OC2C)cc1 (stereo unspecified),1.7%,29.6%[57 µM],2.1%,.,.,.,.,.
Clc1ccccc1-c1nnc2sc(CCc3ccccc3)nn12,7.52µM*,?,?,12.6µM*,4.47µM*,0.7%,11.8µM*,.
O=C(COC(=O)c1cncc(Br)c1)NCc1ccco1,?,29.8%,-35.8%,12.6µM*,-21.8%[0.0925 µM],31.6µM*,46.9µM*,i
COc1ccccc1/C=C/C=N/Nc1cccc(C(=O)O)c1,-28.9%,-21.9%,?,-7.6%,-3.9%,-33.1%,.,.
O=[N+]([O-])c1ccc2nc(-c3ccc(Cl)cc3)[nH]c2c1,-19.5%,11.1%,-20.3%,0.355µM*,39.8µM*,-3.8%,-3.1%,55.6µM*
Cc1ccc(-n2cc(CNCCN3CCOC3=O)c(-c3cccc(C)c3)n2)cc1,-6.8%,23.7%,-22.6%,44.7µM*,35.5µM*,?,-10.5%,i
COc1cccc(CNc2cccc3cccnc23)c1O,-10.2%,-6.5%,44.7µM*,4.47µM*,?,?,21µM*,i
COc1ccc(Cl)cc1NC(=O)CCN1C(=O)C2C3C=CC(C4CC34)C2C1=O (stereo unspecified),2.1%,45.3%,-8.0%,7.0%,-7.5%,-15.0%,.,.
COC(=O)CCN(C(=O)c1cccc([N+](=O)[O-])c1)c1ccccn1,-13.2%,22.8%,-3.5%,21.2%,2.9%,-0.4%,.,.
Nc1nc(NCC2CCC(CNS(=O)(=O)c3cccc4ccccc34)CC2)nc2ccccc12 (stereo unspecified),.,.,.,28.2µM*,25.1µM*,.,46.9µM*,55.6µM*
Cc1ccc(-c2cc(-c3ccco3)c3c(N)c(C(=O)NN)oc3n2)cc1,1.6%,-1.4%,?,?,.,?,.,.
COc1ccc(C(=O)C2CCCN(C(=O)CCc3scnc3C)C2)c(C)c1 (stereo unspecified),-5.3%,33.2%,-12.6%,12.6µM*,.,28.5%,5.8%,.
O=C(CSc1ccccc1)Nc1nnc(COc2ccc(Cl)cc2)s1,2.67µM*,?,56.2µM*,14.1µM*,1.41µM*,50.1µM*,5.91µM*,.
O=[N+]([O-])c1cccc(/C=N/n2cnnc2)c1,-0.9%,35.2%,-2.8%,4.4%,.,2.8%,.,.
CC1=C(C(=O)O)N2C(=O)[C@@H](NC(=O)[C@@H](N)c3ccc(O)cc3)[C@@H]2SC1,.,.,.,31.6µM*,7.8%[21.5 µM],.,-1.9%[53.7 µM],?
O=C(CSc1nc2cc([N+](=O)[O-])ccc2n1-c1ccccc1)NCc1ccc2c(c1)OCO2,2.4%,15.6%,-7.6%,1µM*,?,-19.7%,14.8µM*,.
CS(=O)(=O)c1ccc(C(=O)N2CCc3ccccc3C2)cc1,-25.8%,8.5%,-18.9%,21.3%,6.6%,.,.,.
COC(=O)C1=C(C)NC(C)=C(C(=O)OCC(C)C)C1c1ccccc1[N+](=O)[O-] (stereo unspecified),18.9µM*,15.8µM*,20µM*,39.8µM*,11.2µM*,.,37.3µM*,.
SMILES,PLK1 PBD inh,HP1b binding inh,JMJD2A Tudor,Sfp inh,G9a block,BAZ2B inh,Sfp inh conf,Sfp PPTase gel
CCNC(=O)[C@@H]1CCCN1C(=O)[C@H](CCCN=C(N)N)NC(=O)[C@H](CC(C)C)NC(=O)[C@@H](Cc1c[nH]c2ccccc12)NC(=O)[C@H](Cc1ccc(O)cc1)NC(=O)[C@H](CO)NC(=O)[C@H](Cc1c[nH]c2ccccc12)NC(=O)[C@H](Cc1cnc[nH]1)NC(=O)[C@@H]1CCC(=O)N1,.,.,.,?,-30.7%[12.7 µM],.,.,.
c1ccc(CCc2nn3c(Cn4cnc5ccccc54)nnc3s2)cc1,6.7µM*,-33.4%,?,10µM*,3.98µM*,-24.2%,13.2µM*,.
O=C(Nc1ccc(F)c(F)c1)c1ccc(=O)n(Cc2ccc(F)cc2)c1,.,31.3%[57 µM],2.3%,.,4.9%[59 µM],2.9%,.,.
C#Cc1cccc(Nc2nc(NCc3ccccc3OC)nc3ccsc23)c1,-7.8%,.,.,.,.,.,.,.
CO/N=C(/C)CCC(=O)OC[C@@H]1O[C@H](c2ccccc2)C=C[C@@H]1Oc1ccc(OC)cc1,.,.,.,-5.4%,.,.,.,.
COCCNC(=O)c1cc(S(=O)(=O)N2CCCCC2)ccc1N1CCOCC1,-6.8%,24.4%,-4.1%,.,-43.5%,?,.,.
Oc1c(Br)cc(Cl)cc1C=Nc1ccc(N2CCOCC2)cc1,-18.6%,32.9%,-18.9%,-5.1%,?,-12.7%,.,.
O=C(CC(SCc1ccco1)c1ccc(O)cc1)c1cccs1 (stereo unspecified),-4.5%,?,?,56.2µM*,-17.9%[59 µM],?,7.44µM*,i
CCOC(=O)c1cc(-c2ccccc2)sc1NC(=O)c1ccc(OC)cc1,5.32µM*,?,?,14.1µM*,?,-33.1%,8.35µM*,.
O=C(CCCOc1ccccc1)N1CCN(S(=O)(=O)c2ccc(Cl)cc2)CC1,0.4%,25.0%,-1.4%,.,-6.0%[59 µM],-3.3%,.,.

# Screens deposited in PubChem by National Center for Advancing Translational Sciences (NCATS).
